Where “and” joins values, the source holds several entries; their conditions need not be identical. Equal values may be shown once. Results filed as inconclusive are left out. A call without a number means that no potency is given here. A structure can be active in one record and inactive in another. Calls of active or inactive are those of the source. Calls follow the shape of the dose curve; as a rule, active = well fitted curve in the direction sought with a large enough effect in the repeat runs; inconclusive = weak or mixed curves; inactive = no such curve, though single readings can be large; an effect the other way counts as inactive or inconclusive.
How the values were obtained:
[1] = A CellTox Green Cytotoxicity Assay to monitor cytotoxicity in HEK293 cells - 32 hour (AID 1224881); also: nearly all actives have a fitted effect of over 40% in size; also: potency is read from the fitted curve at half-maximal effect
Outline: (§1)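 Seeding of HEK293 cells together with cytotoxicity dye preceded a 5 h incubation at 37 C/5% CO2. Test compounds in DMSO were then added and fluorescence monitored across 40 h.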

[2] = A CellTox Green Cytotoxicity Assay to monitor cytotoxicity in HepG2 cells - 0 hour (AID 1224882); also: nearly all actives have a fitted effect of over 35% in size
Outline: (§2)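 Nonlytic assay: viable cells exclude the dye, so fluorescence scales with cell death. HepG2 at 600 cells/well, compounds added after 5 h, signal read across 40 h.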

[3] = A CellTox Green Cytotoxicity Assay to monitor cytotoxicity in HepG2 cells - 32 hour (AID 1224883); also: nearly all actives have a fitted effect of over 50% in size; also: potency is read from the fitted curve at half-maximal effect
Outline: as §2

[4] = A CellTox Green Cytotoxicity Assay to monitor cytotoxicity in HEK293 cells - 8 hour (AID 1224884); also: nearly all actives have a fitted effect of over 35% in size; also: potency is read from the fitted curve at half-maximal effect
Outline: as §1

[5] = qHTS RealTime-Glo MT Cell Viability Assay in HepG2 cells - 16 hour (AID 1224885); also: nearly all actives have a fitted effect of over 50% in size; also: potency is read from the fitted curve at half-maximal effect
Outline: (§3)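 Viability was tracked continuously by NanoLuc luminescence from prosubstrate reduced by living HepG2 cells, at successive time points over 40 h of compound exposure. Cells with reagent were preincubated 5 h at 37 °C before compound addition.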

[6] = qHTS RealTime-Glo MT Cell Viability Assay in HEK293 cells - 24 hour (AID 1224886); also: nearly all actives have a fitted effect of over 50% in size; also: potency is read from the fitted curve at half-maximal effect
Outline: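 Viability tracked continuously by luminescence as live cells reduce a prosubstrate for NanoLuc; HEK293 cells preincubated 5 h, compound-treated at 37 C, and read at 0, 8, 16, 24, 32 and 40 h.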

[7] = qHTS RealTime-Glo MT Cell Viability Assay in HEK293 cells - 8 hour (AID 1224887); also: nearly all actives have a fitted effect of over 50% in size; also: potency is read from the fitted curve at half-maximal effect
Outline: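 Tox21 screen in HEK293 using RealTime-Glo MT chemistry, with cells and reagent co-dispensed. Luminescence proportional to viable cell number was captured at intervals during 40 h compound exposure at 37 C.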

[8] = A CellTox Green Cytotoxicity Assay to monitor cytotoxicity in HEK293 cells - 16 hour (AID 1224888); also: nearly all actives have a fitted effect of over 35% in size; also: potency is read from the fitted curve at half-maximal effect
Outline: as §1

[9] = qHTS RealTime-Glo MT Cell Viability Assay in HepG2 cells - 0 hour (AID 1224889); also: nearly all actives have a fitted effect of over 50% in size
Outline: as §3

[10] = A CellTox Green Cytotoxicity Assay to monitor cytotoxicity in HepG2 cells - 8 hour (AID 1224890); also: nearly all actives have a fitted effect of over 45% in size; also: potency is read from the fitted curve at half-maximal effect
Outline: as §2

Compound	Potency [1]	Potency [2]	Potency [3]	Potency [4]	Potency [5]	Potency [6]	Potency [7]	Potency [8]	Potency [9]	Potency [10]
NC(=O)c1cccc([N+](=O)[O-])c1	inactive	inactive	inactive	inactive	inactive	inactive	inactive	inactive	inactive	inactive
Oc1ccccc1O	inactive	inactive	inactive	inactive	inactive	49.6 µM (active) and 24.5 µM (active)	inactive	inactive	inactive	inactive
CCC(C)(CCC(C)C)C(=O)[O][Sn]([CH3])([CH3])[O]C(=O)C(C)(CC)CCC(C)C (stereo not given)	inactive	inactive	inactive	inactive	inactive	inactive	inactive	inactive	inactive	inactive
Nc1nc(-c2ccccc2)cs1	inactive	inactive	inactive	inactive	inactive	inactive	inactive	inactive	inactive	inactive
CCc1ccc(Br)cc1	inactive	inactive	inactive	inactive	inactive	inactive	inactive	inactive	inactive	inactive
COc1cccc2c1C(=O)c1c(O)c3c(c(O)c1C2=O)C[C@@](O)(C(C)=O)C[C@@H]3O[C@H]1C[C@H](N)[C@H](O)[C@H](C)O1	43.9 µM (active) and inactive	inactive	inactive and 30.1 nM (active)	39.1 µM (active)	43.9 µM (active) and 23.9 µM (active)	110 nM (active) and 4.8 nM (active)	15.6 µM (active) and 21.3 µM (active)	39.1 µM (active)	inactive	55.3 µM (active)
Cc1c(C)c([N+](=O)[O-])c(C(C)(C)C)c([N+](=O)[O-])c1C	inactive	inactive	inactive	inactive	inactive	inactive	inactive	inactive	inactive	inactive
COC(C)=O	inactive	inactive	inactive	inactive	inactive	inactive	inactive	inactive	inactive	inactive
OC[C@@H](O)[C@@H](O)CO	inactive	inactive	inactive	inactive	inactive	inactive	inactive	inactive	inactive	inactive
O=C(O)Cc1ccc2c(c1)C(=O)c1ccccc1CO2	inactive	inactive	inactive	inactive	inactive	inactive	inactive	inactive	inactive	inactive
c1cnccn1	inactive	inactive	inactive	inactive	inactive	inactive	inactive	inactive	inactive	inactive
FC(F)(F)c1cccc(Cl)c1	inactive	inactive	inactive	inactive	inactive	inactive	inactive	inactive	inactive	inactive
C=C(CC)C(=O)c1ccc(OCC(=O)O)c(Cl)c1Cl	inactive	inactive	inactive	inactive	inactive	inactive	inactive	inactive	inactive	inactive
CCN1C(=O)c2ccccc2C1Nc1ccc(OCCN2CCCCC2)cc1 (stereo not given)	inactive	inactive	inactive	inactive	inactive	4.77 µM (active)	3.79 µM (active)	inactive	inactive	inactive
C=Cc1ccccc1C=C	inactive	inactive	inactive	inactive	inactive	inactive	inactive	inactive	inactive	inactive
CC(=O)Oc1cc2c(s1)CCN(C(C(=O)C1CC1)c1ccccc1F)C2 (stereo not given)	inactive	inactive	inactive	inactive	inactive	inactive	inactive	inactive	inactive	inactive
O=C(O)c1ccc2cc(C(=O)O)ccc2c1	inactive	inactive	inactive	inactive	inactive	inactive	inactive	inactive	inactive	inactive
CCC(CC)(CC(=O)Nc1cccc(/C=C/c2nc(C3CCC3)cs2)c1)C(=O)O	inactive	inactive	inactive	inactive	inactive	inactive	inactive	inactive	inactive	inactive
CN(C)c1ccc(C(=C2C=CC(=[N+](C)C)C=C2)c2ccc(N(C)C)cc2)cc1	inactive	inactive	10.9 µM (active) and 11 µM (active) and 19 µM (active)	inactive	21.8 µM (active) and 24.5 µM (active)	5.47 µM (active) and 7.76 µM (active) and 3.01 µM (active)	21.8 µM (active) and 43.6 µM (active)	inactive	inactive	inactive
